Among the data in PubChem BioAssay AID652128 (Broad Institute, 2013) are AC50 and outcome values, retold here.

The structures appear in SMILES notation. The list shows a part of the results. Records with an inconclusive call do not appear. The source made the active and inactive calls.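 How the source made its calls: active means fitted half-maximal concentration for signal loss at or below twice the highest dose tested, in every separate run (actives reach about 64 µM in these data); inconclusive means runs disagree, or flat partial signal loss, or poor fit; inactive means the rest.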

The assay in a line: DNA-binding compounds via dye displacement, dose response, artefact control for RAD52 inhibitor project, biochemical, fluorescence polarization, cherry-pick (AID 652128). To be noted: Salmon sperm DNA/acridine orange FP displacement. For orientation: Polarisation of emitted light reports the rotation of a fluorescent probe.
Usually AC50 stands for the midpoint of the concentration-response curve, whichever way the signal moves. Regarding `CCOc1cccc(=NC2CCCCC2)c2c(C)[nH]c(C)c12`, the half-maximal activity concentration (AC50) is 36 µM (active).

In the case of `CCCCCCCCCCCCn1ccc(=N)cc1`, the outcome was inactive.

With `C[N+]1(C)CCOC(O)(c2ccc(-c3ccc(C4(O)C[N+](C)(C)CCO4)cc3)cc2)C1` (stereo not given), the compound was called inactive. `COc1ccc2c(c1O)-c1cccc3c1[C@@H](C2)N(C)CC3`: the outcome was inactive. On the same count and under the same terms, with `CC1=CC(=Cc2sc3ccccc3[n+]2C)C=C(C)O1` the entry was “inactive”.
